Data reported in the supplement of paper PMC10849652.
Of roughly 7,900 targets only a part is listed; those with a hit were picked by preference. About 0.6% of all pairs of compound and target were hits. Unmarked numbers belong to inactive results.

Compound: Cc1cc(Nc2cc(CN3CCOCC3)c3nc(C)c(Cc4ccc(Cl)cc4F)n3n2)n[nH]1 [gandotinib]
Assay: log2 fold change, soluble protein after heating vs DMSO (PISA); higher = thermal stabilisation; K562 cells, 10 uM, 30 min; active = over 0.2 and 3.5 SD of the protein, either way, in both replicates (recomputed)
Outline: (§1)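 K562 cells at 2×10^6 cells/mL were given 10 μM compound for 30 min. Aliquots then went through 3 min of heating across 48°C-58°C, were pooled, and were extracted in PBS with 0.5% NP-40 at 4°C, and the supernatant after 21,000xg for 90 min was quantified by TMTpro 16plex LC-MS/MS with channel sums equalised. Thermal stability relative to control samples, from duplicates, is given as log2 fold change.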

Chain of UniProt Q66PJ3 (Q66PJ3 whole entry, looked up): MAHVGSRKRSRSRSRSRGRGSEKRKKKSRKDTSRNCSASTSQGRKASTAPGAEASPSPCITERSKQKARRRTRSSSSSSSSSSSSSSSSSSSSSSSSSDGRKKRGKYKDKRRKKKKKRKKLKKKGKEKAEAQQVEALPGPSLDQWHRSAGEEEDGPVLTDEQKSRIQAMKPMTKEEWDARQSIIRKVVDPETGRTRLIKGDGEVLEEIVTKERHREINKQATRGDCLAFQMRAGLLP
Chain of UniProt Q86UU0 (Q86UU0 whole entry, looked up): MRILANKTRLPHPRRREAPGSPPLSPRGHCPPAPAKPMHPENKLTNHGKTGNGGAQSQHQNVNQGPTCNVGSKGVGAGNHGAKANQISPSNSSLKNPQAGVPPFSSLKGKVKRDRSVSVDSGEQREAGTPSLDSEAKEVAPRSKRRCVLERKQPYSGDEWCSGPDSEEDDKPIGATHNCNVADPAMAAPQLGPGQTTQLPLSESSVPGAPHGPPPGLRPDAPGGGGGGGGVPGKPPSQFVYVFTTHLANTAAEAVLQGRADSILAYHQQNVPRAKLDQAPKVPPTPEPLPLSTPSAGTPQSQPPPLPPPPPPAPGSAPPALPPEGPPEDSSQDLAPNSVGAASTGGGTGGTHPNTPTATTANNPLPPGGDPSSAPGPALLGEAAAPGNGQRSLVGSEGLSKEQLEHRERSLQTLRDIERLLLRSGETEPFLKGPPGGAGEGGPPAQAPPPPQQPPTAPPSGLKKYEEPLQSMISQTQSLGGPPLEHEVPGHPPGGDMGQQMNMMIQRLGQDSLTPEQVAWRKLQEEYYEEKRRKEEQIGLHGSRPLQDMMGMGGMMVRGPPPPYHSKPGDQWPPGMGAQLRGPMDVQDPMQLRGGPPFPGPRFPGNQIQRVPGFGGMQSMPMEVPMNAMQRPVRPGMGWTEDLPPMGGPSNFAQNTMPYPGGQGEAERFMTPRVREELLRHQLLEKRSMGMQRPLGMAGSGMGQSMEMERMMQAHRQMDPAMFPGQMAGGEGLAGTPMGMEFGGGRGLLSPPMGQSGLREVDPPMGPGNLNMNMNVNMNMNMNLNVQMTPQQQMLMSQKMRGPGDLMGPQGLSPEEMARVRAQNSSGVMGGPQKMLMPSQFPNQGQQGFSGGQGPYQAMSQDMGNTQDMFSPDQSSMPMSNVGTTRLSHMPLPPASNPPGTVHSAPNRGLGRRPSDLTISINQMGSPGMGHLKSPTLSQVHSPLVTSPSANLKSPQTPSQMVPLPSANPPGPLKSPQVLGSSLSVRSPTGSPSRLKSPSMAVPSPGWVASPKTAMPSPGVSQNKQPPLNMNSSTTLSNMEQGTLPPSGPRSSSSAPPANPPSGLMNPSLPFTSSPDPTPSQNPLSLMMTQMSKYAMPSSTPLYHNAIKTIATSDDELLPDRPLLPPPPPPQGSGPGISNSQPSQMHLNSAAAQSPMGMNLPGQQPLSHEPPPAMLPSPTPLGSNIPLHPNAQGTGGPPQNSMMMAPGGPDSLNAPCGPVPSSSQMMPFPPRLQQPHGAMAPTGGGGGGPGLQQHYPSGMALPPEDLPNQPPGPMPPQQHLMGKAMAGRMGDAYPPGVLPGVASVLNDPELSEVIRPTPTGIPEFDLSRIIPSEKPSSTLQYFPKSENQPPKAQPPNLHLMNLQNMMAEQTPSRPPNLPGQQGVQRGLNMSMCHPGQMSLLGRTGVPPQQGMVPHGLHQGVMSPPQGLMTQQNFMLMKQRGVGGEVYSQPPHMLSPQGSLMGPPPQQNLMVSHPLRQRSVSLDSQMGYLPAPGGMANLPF
Chain of UniProt Q9UBL3 (Q9UBL3 whole entry, looked up): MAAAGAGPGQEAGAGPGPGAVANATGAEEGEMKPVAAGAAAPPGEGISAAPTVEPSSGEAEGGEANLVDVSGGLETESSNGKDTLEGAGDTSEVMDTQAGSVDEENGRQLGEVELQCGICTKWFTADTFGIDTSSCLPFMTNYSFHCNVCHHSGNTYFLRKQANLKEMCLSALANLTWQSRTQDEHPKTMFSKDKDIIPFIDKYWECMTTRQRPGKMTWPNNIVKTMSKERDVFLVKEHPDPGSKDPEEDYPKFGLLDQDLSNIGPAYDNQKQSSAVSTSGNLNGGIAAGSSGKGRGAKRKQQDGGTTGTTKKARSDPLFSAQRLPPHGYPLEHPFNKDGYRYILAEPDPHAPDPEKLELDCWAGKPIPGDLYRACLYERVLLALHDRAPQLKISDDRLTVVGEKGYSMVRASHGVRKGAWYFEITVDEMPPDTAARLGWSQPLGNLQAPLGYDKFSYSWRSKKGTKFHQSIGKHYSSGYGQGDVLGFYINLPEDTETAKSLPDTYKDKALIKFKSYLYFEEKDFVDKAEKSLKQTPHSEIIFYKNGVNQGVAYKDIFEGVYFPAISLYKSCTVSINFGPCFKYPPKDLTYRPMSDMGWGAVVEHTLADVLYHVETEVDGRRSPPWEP
Chain of UniProt Q15904 (Q15904 whole entry, looked up): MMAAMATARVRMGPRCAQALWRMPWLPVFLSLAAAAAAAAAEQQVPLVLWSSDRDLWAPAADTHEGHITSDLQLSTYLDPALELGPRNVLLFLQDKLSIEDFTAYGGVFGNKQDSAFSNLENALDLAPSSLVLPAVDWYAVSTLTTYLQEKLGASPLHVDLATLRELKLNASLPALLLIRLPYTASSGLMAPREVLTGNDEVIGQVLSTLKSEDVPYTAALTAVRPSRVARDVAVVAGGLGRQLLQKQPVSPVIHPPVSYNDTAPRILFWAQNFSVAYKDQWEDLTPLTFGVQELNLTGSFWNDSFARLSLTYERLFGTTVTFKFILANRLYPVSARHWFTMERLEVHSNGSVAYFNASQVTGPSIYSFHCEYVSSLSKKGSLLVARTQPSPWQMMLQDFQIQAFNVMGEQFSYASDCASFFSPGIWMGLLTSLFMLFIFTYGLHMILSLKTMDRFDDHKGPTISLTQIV
Chain of UniProt Q13733 (Q13733 whole entry, looked up): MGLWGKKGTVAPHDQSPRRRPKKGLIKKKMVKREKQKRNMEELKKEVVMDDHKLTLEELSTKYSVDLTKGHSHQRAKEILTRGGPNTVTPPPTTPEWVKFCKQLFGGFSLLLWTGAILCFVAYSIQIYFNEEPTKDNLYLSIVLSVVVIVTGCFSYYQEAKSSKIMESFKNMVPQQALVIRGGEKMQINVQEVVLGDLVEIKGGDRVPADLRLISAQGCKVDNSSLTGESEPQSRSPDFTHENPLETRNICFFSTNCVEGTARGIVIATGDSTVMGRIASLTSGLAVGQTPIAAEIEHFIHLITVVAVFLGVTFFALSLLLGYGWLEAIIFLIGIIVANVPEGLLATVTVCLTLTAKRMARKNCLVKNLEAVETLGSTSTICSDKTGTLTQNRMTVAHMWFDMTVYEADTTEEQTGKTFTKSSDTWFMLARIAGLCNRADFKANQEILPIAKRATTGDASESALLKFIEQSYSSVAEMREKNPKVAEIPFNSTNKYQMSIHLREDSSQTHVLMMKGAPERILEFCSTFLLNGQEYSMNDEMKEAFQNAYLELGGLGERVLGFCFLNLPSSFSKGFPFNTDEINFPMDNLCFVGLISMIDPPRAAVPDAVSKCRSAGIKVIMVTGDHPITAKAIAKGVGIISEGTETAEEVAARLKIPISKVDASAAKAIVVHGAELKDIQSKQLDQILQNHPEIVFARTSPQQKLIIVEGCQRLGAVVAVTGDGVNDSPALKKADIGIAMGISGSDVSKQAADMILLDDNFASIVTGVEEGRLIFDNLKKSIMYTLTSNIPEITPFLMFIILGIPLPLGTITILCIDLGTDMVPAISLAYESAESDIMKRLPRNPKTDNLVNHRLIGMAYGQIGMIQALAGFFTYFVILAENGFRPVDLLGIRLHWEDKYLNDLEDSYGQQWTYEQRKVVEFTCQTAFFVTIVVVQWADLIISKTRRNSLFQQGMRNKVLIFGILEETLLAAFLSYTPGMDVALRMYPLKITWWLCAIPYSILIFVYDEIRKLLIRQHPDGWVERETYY
Chain of UniProt Q9NX38 (Q9NX38 whole entry, looked up): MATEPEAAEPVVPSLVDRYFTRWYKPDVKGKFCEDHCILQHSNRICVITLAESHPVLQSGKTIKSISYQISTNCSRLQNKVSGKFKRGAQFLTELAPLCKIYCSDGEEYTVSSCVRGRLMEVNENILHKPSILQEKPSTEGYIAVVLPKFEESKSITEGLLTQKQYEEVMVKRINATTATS
Chain of UniProt P54886 (P54886 whole entry, looked up): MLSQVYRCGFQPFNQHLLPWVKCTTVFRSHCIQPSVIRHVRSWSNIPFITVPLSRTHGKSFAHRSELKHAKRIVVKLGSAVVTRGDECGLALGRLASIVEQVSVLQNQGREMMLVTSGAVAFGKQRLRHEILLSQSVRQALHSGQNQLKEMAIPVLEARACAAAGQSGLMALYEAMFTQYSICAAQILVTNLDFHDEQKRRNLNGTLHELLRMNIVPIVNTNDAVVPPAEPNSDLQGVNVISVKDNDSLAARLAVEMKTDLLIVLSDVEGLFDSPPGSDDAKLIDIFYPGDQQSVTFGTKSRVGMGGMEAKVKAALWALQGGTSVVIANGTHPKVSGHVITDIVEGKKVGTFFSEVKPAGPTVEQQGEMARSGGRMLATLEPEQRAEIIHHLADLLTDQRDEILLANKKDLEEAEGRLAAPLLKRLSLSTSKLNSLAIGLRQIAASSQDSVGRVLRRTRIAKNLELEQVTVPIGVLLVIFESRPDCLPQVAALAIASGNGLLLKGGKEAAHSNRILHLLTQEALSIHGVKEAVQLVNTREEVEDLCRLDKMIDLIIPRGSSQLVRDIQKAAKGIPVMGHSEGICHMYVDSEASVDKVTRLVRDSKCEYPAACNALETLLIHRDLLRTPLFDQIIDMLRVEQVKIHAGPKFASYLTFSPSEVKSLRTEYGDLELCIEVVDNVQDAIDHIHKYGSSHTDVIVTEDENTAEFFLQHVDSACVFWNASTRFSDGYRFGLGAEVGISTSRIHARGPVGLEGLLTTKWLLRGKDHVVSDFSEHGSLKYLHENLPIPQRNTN
Chain of UniProt P18085 (P18085 whole entry, looked up): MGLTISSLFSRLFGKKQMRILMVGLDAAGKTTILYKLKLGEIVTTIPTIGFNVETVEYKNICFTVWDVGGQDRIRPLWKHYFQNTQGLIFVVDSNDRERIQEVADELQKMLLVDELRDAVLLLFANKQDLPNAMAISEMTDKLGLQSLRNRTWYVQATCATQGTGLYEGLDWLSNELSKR

Target | log2 fold change
ACSL5 isoform 3 (UniProt Q9ULC5) | 0.021
ADK (UniProt P55263) | 0.276
ATP1B3 (UniProt P54709) | -0.013
BCCIP isoform 2 (UniProt Q9P287) | -0.047
ANKZF1 (UniProt Q9H8Y5) | 0.007
BRD8 isoform 2 (UniProt Q9H0E9) | 0.113
ALDH18A1 (UniProt P54886) | -0.323
AARSD1 isoform 3 (UniProt Q9BTE6) | -0.081
BRK1 isoform 2 (UniProt Q8WUW1) | -0.024
BST2 (UniProt Q10589) | -0.016
ATP6V1H (UniProt Q9UI12) | 0.021
ACACB (UniProt O00763) | 0.041
AHSA1 (UniProt O95433) | -0.077
ARL6IP4 (UniProt Q66PJ3) | 0.114
ABITRAM (UniProt Q9NX38) | 0.169
ABCC5 (UniProt O15440) | -0.05
BCAP29 isoform 2 (UniProt Q9UHQ4) | 0.037
ASH2L (UniProt Q9UBL3) | 0.004

Target | log2 fold change
ALG5 (UniProt Q9Y673) | -0.084
BCL9L (UniProt Q86UU0) | 0.097
APPL1 (UniProt Q9UKG1) | 0.123
AFDN isoform 5 (UniProt P55196) | -0.159
ALDH9A1 isoform 3 (UniProt P49189) | 0.063
ACSL1 (UniProt P33121) | 0.008
ACADM isoform 2 (UniProt P11310) | 0.049
AKR1C2 (UniProt P52895) | 0.089
ALG3 (UniProt Q92685) | -0.107
AKR1C3 (UniProt P42330) | 0.005
ARL6IP6 (UniProt Q8N6S5) | -0.008
AK6 (UniProt Q9Y3D8) | -0.049
APOB (UniProt P04114) | -0.198
BLVRB (UniProt P30043) | -0.085
ATP6AP1 (UniProt Q15904) | -0.03
ATP1A4 (UniProt Q13733) | -0.026
ARF4 (UniProt P18085) | -0.074
BZW1 isoform 3 (UniProt Q7L1Q6) | -0.189

Compound: Cc1cc(Nc2cc(N3CCN(C)CC3)nc(Sc3ccc(NC(=O)C4CC4)cc3)n2)n[nH]1 [tozasertib]
Assay: as above
Outline: as §1

Target | log2 fold change
ACSL5 isoform 3 (UniProt Q9ULC5) | -0.076
ADK (UniProt P55263) | 0.015
ATP1B3 (UniProt P54709) | -0.019
BCCIP isoform 2 (UniProt Q9P287) | 0
ANKZF1 (UniProt Q9H8Y5) | 0.021
BRD8 isoform 2 (UniProt Q9H0E9) | 0.004
ALDH18A1 (UniProt P54886) | 0.024
AARSD1 isoform 3 (UniProt Q9BTE6) | 0.055
BRK1 isoform 2 (UniProt Q8WUW1) | -0.047
BST2 (UniProt Q10589) | -0.009
ATP6V1H (UniProt Q9UI12) | 0.06
ACACB (UniProt O00763) | -0.013
AHSA1 (UniProt O95433) | 0.015
ARL6IP4 (UniProt Q66PJ3) | -0.005
ABITRAM (UniProt Q9NX38) | -0.012
ABCC5 (UniProt O15440) | -0.023
BCAP29 isoform 2 (UniProt Q9UHQ4) | -0.019
ASH2L (UniProt Q9UBL3) | 0.068

Target | log2 fold change
ALG5 (UniProt Q9Y673) | -0.046
BCL9L (UniProt Q86UU0) | -0.076
APPL1 (UniProt Q9UKG1) | -0.028
AFDN isoform 5 (UniProt P55196) | -0.029
ALDH9A1 isoform 3 (UniProt P49189) | -0.024
ACSL1 (UniProt P33121) | -0.028
ACADM isoform 2 (UniProt P11310) | -0.022
AKR1C2 (UniProt P52895) | -0.045
ALG3 (UniProt Q92685) | -0.019
AKR1C3 (UniProt P42330) | -0.059
ARL6IP6 (UniProt Q8N6S5) | -0.22
AK6 (UniProt Q9Y3D8) | 0.036
APOB (UniProt P04114) | -0.085
BLVRB (UniProt P30043) | -0.011
ATP6AP1 (UniProt Q15904) | 0.028
ATP1A4 (UniProt Q13733) | -0.053
ARF4 (UniProt P18085) | -0.021
BZW1 isoform 3 (UniProt Q7L1Q6) | 0.054
